# Test results: PubChem BioAssay (NCI)
# Values joined by “and” are separate entries in the source; they are usually repeats but may differ in a detail not shown here. Equal values may be shown once. Compounds without any hit were thinned out: in the full panel of roughly 83,000, 20% have a hit.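 How to read the values: 0–100, growth inhibition (40 = 60% inhibited); 0, no net growth; -100 to 0, cell death (-40 = 40% of starting cells died; -100 = all dead).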 Unmarked numbers belong to inactive results. Active and inactive are the calls of the source. Rule for the calls: active = growth percent below 10; inactive = the rest.
# Columns and labels:
# Assay in all cases: NCI-60 one-dose screen, 48 h (100 = growth as untreated, 0 = no growth, -100 = all killed)
# Conditions in all cases: 10 µM unless noted
# T-47D breast = test system: T-47D breast
# BT-549 breast = test system: BT-549 breast
# MDA-MB-435 melanoma = test system: MDA-MB-435 melanoma
# SW-620 colon = test system: SW-620 colon
# MCF7 breast = test system: MCF7 breast
# HCT-116 colon = test system: HCT-116 colon
# HCC-2998 colon = test system: HCC-2998 colon
# KM12 colon = test system: KM12 colon
SMILES,growth (T-47D breast),growth (BT-549 breast),growth (MDA-MB-435 melanoma),growth (SW-620 colon),growth (MCF7 breast),growth (HCT-116 colon),growth (HCC-2998 colon),growth (KM12 colon)
CCN(CC)C(=S)SCCO,101%,144%,111%,106%,104%,107%,94.1%,105%
CC1CCC(=O)N1c1ccc(N)cc1 (stereo not given),81.9%,99.9%,109%,114%,97.6%,101%,98.8%,102%
N=C(N)N1CCc2ccccc2C1,86.2% and 101%,84.4% and 103%,96% and 95.6%,94.5% and 88.1%,106% and 104%,94.7% and 102%,83.2% and 99.2%,92.6% and 94%
O=C(c1ccc(Cl)cc1)C1C(c2ccccc2)C1[N+](=O)[O-] (stereo not given),89.3%,99.3%,114%,104%,96%,106%,96.9%,97.9%
CCC(=O)Oc1ccc(OCc2ccccc2)cc1,113% and 89.5%,73.4%,96.9% and 82.1%,90.2% and 79.7%,91.4% and 88.5%,99.7% and 102%,84.4% and 87.7%,86.5% and 89.6%
CCNCc1ccccc1,98.3%,124%,110%,108%,98.7%,97.6%,99.8%,99.8%
Cc1cnc(N)s1,90.2%,100%,104%,103%,95.4%,95.8%,92%,103%
C/C(=C\c1ccccc1)C(O)C(=O)c1nc2ccc([N+](=O)[O-])cc2[nH]c1=O (stereo not given),77.5%,78.9%,99.5%,104%,79.3%,91.4%,106%,90.3%
CSc1nc(N)c(N)c(N)n1,97.2%,101%,112%,104%,105%,86.5%,109%,104%
CCOC(=O)c1ccc(C(=N)N)cc1,105%,119%,109%,102%,95.3%,106%,103%,109%
O=C(O)c1c2c(nc3ccccc13)Cc1ccccc1-2,97.3% and 98.5%,103% and 88.1%,112% and 96.6%,99.3% and 90.1%,97.3% and 92%,95.6% and 104%,98.3% and 99.9%,97.8% and 98.9%
NCCCCCC(=O)O,101% [middle of 4 runs],98.5% and 107% and 112%,105% [middle of 4 runs],109% and 98.2% and 107%,105% [middle of 4 runs],–,–,114% [middle of 4 runs]
Cn1c(-c2ccccc2)cc(=O)cc1-c1ccccc1,97.1%,86.8%,116%,51.7%,53.3%,61.6%,127%,98.5%
COc1ccc(S(=O)(=O)c2ccc(F)cc2)cc1,99%,99%,122%,103%,101%,102%,111%,106%
CC1(C)OC(=O)C(=Cc2ccc(C#N)cc2)C(=O)O1,86.4% and 102%,109% and 103%,108% and 105%,100% and 104%,104% and 95.6%,96.5% and 108%,112% and 105%,105% and 115%
CCCC(=O)OCC(COC(=O)CCC)OC(=O)CCC,85.3%,106%,106%,95.6%,93.9%,98.8%,95.3%,103%
O=c1[nH]c(=S)[nH]n1C(=S)n1[nH]c(=S)[nH]c1=O,92%,108%,110%,98.5%,91.8%,102%,99.6%,98.4%
Cc1cc(=NO)cc(C)n1O,94.4%,82.8%,106%,100%,87.6%,97.3%,120%,110%
O=[N+]([O-])c1ccc(NC2CCCCC2)nc1,102%,114% and 106%,102% and 112%,103% and 109%,110% and 102%,108% and 101%,105% and 96.3%,111% and 103%
Clc1ccc2c(c1)N(C1CCCN(Cc3ccccc3)C1)c1ccccc1S2 (stereo not given),69%,61.2%,5.2% (active),22.6%,18.4%,12.1%,23%,33.7%
CC(=O)/C(N=Nc1ccc(S(=O)(=O)c2ccc(N=N/C(C(C)=O)=C(/C)O)cc2)cc1)=C(\C)O,113%,–,118%,99.4%,96.1%,93.2%,96.4%,94.8%
